The list is not random: actives were taken first. Their share in the collection is about 2.4%.
Cruzain inh noDet: qHTS Assay for Promiscuous and Specific Inhibitors of Cruzain (without detergent). Cruzipain (Trypanosoma cruzi), P25779. purified cruzain, Z-FR-AMC fluorescence, no detergent. Potency, µM, usual class: inhibitors. 200,000 compounds, 2.3% hits. AID 1476, 2009; note: nearly all actives have a fitted effect of over 40% in size
Target sequence (P25779 123-467 limits assumed): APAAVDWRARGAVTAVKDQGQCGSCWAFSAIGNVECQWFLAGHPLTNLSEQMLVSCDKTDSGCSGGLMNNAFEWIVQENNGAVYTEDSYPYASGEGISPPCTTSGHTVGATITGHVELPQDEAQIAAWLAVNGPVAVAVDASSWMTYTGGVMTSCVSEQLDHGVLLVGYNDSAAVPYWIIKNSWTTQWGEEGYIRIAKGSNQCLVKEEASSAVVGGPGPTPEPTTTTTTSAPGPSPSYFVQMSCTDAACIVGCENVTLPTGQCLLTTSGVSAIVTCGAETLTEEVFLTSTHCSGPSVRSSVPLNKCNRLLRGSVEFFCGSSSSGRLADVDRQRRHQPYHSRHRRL
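Purified cruzain at 1.5 nM, pre-incubated 15 min with compound at room temperature in 100 mM sodium acetate pH 5.5, 5 mM DTT, 0.00005% Triton X-100. Reaction started with 2 uM Z-FR-AMC; AMC fluorescence increase over 60 s gives rate.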
Cruzain inh Det: qHTS Assay for Promiscuous and Specific Inhibitors of Cruzain (with detergent); Cruzipain (Trypanosoma cruzi), P25779; purified cruzain, Z-FR-AMC fluorescence, 0.01% Triton; Potency, µM, most hits filed as inhibitors; 200,000 compounds, 0.43% hits; AID 1478, 2009; note: nearly all actives have a fitted effect of over 40% in size
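15 min RT preincubation of 1.5 nM cruzain with compound, then 2 uM Z-FR-AMC added; kinetic AMC fluorescence, 60 s delta. Triton X-100 0.01%, pH 5.5.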
Large screens that a line does not name were inactive; ! = a repeat was not active. Calls come from the whole dose curve; as a rule, active = well fitted curve in the direction sought with a large enough effect; inconclusive = small, poorly fitted or top-dose-only effect, or another doubt; inactive = no such curve, though single readings can be large; an effect the other way counts as inactive or inconclusive.

CCOC(=O)NC(=O)CSc1nc(C)cc(C(F)(F)F)c1C#N	none
O=C(COC(=O)[C@H](Cc1ccccc1)NC(=O)c1cccs1)Nc1c(Cl)cccc1Cl	Cruzain inh noDet 25.1µM, Cruzain inh Det 15.8µM
CC(Oc1ccc(Cl)cc1Cl)C(=O)Nc1ccc(S(=O)(=O)Nc2cnc3ccccc3n2)cc1 (stereo not given)	Cruzain inh Det 22.4µM
CC1CCCCC1NC(=O)COC(=O)c1ccccc1NC(=O)c1ccco1 (stereo not given)	none
O=C(CCC1N=C2c3ccccc3N=C(SCC(=O)Nc3ccccc3F)N2C1=O)NCc1ccccc1 (stereo not given)	none
COCCNC(=O)C1CCC(CNS(=O)(=O)c2ccc3c(c2)CC(C)N3C(C)=O)CC1 (stereo not given)	none
Cc1ccc(NCC(=O)N/N=C\C(Br)=C\c2ccccc2)cc1	Cruzain inh noDet 12.6µM
c1ccc(-c2nnc(-c3ccccn3)nc2NC2CCCCC2)cc1	none
CCCCc1oc2ccccc2c1C(=O)c1cc(I)c(OCCN(CC)CC)c(I)c1	Cruzain inh Det 12.6µM! (no result: Cruzain inh noDet)
CNc1nc(N/N=C/c2ccc([N+](=O)[O-])cc2)nc(Nc2ccccc2)n1	none
Cc1c(C)n(Cc2ccc(F)cc2)c2ccc(C(=O)N3CCN(c4ccc(Cl)cc4)CC3)cc12	Cruzain inh noDet 7.94µM
COc1ccc(/C=C/c2nc(C#N)c(NCCc3ccc(OC)c(OC)c3)o2)cc1OC	none
O=C(NCc1ccc(F)cc1)c1ccc2c(O)c(S(=O)(=O)c3ccccc3)c(=O)[nH]c2c1	none
CCOc1ccc2[nH]c(=O)c(CN(Cc3ccco3)Cc3nnnn3Cc3ccccc3)cc2c1	none
CC(=O)NCCNC(=O)[C@H](Cc1ccccc1)NC(=O)c1cccs1	none
COc1ccc(C2c3c(ccc4ccccc34)Oc3ncn4nc(CO/N=C/c5ccccc5)nc4c32)cc1 (stereo not given)	Cruzain inh noDet 3.16µM
N#Cc1cc([N+](=O)[O-])ccc1Oc1cccc(/C=N/NC(=O)c2cccc(Cl)c2)c1	Cruzain inh noDet 25.1µM
COc1ccc(-c2[nH]c(-c3ccc(C)cc3)nc2SCC(=O)NCC2CCCO2)cc1 (stereo not given)	none
CC(C)(C)OC(=O)N[C@@H](Cc1c[nH]c2ccccc12)c1nnc(SCC(N)=O)o1	none
Cc1c(CNC2CCCCCC2)c(C(=O)O)c(C)n1Cc1cccc(Cl)c1	none
CCOc1cc(/C=N/NC(=O)CNc2ccc(C)cc2)ccc1OC(=O)c1ccccc1	Cruzain inh noDet 10µM
COCCN1C=C(C(=O)OC)C(c2cc(Br)c(OC)c(OC)c2)C(C(=O)OC)=C1	Cruzain inh noDet inconclusive, Cruzain inh Det 22.4µM
CCOc1ccc(C(=O)Nc2ccc(-n3nncc3-c3ccccc3)cc2)cc1OCC	none
Cc1cc(C)c(NC(=O)COc2ccccc2C(=O)Nc2ccc3c(c2)oc2ccccc23)c(C)c1	Cruzain inh noDet 5.01µM
CCN=C(Nc1ccc2c(c1)OCO2)SC1CC(=O)N(c2ccccc2F)C1=O (stereo not given)	none
COCCn1nnnc1CN(Cc1cc2cc(OC)c(OC)cc2[nH]c1=O)C1CCCC1	none
O=C(c1ccc2c(c1)N(Cc1cccc(Cl)c1)C(=O)c1ccccc1S2)N1CCOCC1	Cruzain inh noDet inconclusive
C[C@@]12CC[C@@H]3c4ccc(O)cc4C[C@H](CCCCCCCCCS(=O)CCCC(F)(F)C(F)(F)F)[C@H]3[C@@H]1CC[C@@H]2O (stereo not given in full)	Cruzain inh noDet inconclusive
CCN1CCN(c2oc(/C=C/c3ccc(OC)c(OC)c3)nc2C#N)CC1	Cruzain inh noDet 20µM
Cc1cc(O)cc(O)c1C(=O)OC1(C)C(=O)C=C2C=C(/C=C/CO)OC=C2C1=O (stereo not given)	none
Cc1ccc(-n2ncc(C(=O)NCCCN3CCc4ccccc4C3)c2C2CCN(C(=O)OC(C)(C)C)CC2)c(C)c1	none
O=C(Cn1cc(SCc2ccc(Cl)cc2)c2ccccc21)N1CCCC1	none
c1ccc(Nc2nc(N3CCCC3)nc(N3CCCC3)n2)cc1	none
COC(=O)C1=CN(C)C=C(C(=O)OC)C1c1ccc(O)c(OC)c1	none
N#Cc1nc(-c2ccc(F)cc2)oc1NCCN1CCOCC1	none
CCc1ccc(NC(=O)c2ccc3c(c2)N(Cc2ccc(C)cc2)CCS3)cc1	Cruzain inh noDet 15.8µM
O=C(Cn1c(=O)n(Cc2ccco2)c(=O)c2c3c(sc21)CCCC3)Nc1ccccc1	Cruzain inh noDet 25.1µM
Cc1c(C)n(Cc2ccccc2)c2ccc(C(=O)N3CCN(c4ccc(F)cc4)CC3)cc12	Cruzain inh noDet 31.6µM
O=C(COc1ccccc1-c1ccccc1)N/N=C/c1ccc2ccccc2c1	Cruzain inh noDet 20µM
Cc1cc(C(F)(F)F)c(C#N)c(SCC(=O)Nc2nc3cc(Br)ccc3s2)n1	Cruzain inh noDet 20µM
CC(C)CCNC(=O)CCn1c(=O)c2cccn2c2cccnc21	none

Screening data deposited in PubChem by National Center for Advancing Translational Sciences (NCATS).
